Measured values published in PubChem BioAssay (NCATS).
Several values for one entry are separate records, joined by “and”; a condition that tells them apart may be missing. Identical values can stand only once. Results filed as inconclusive are left out. Activity calls are given as the source filed them. Unless noted, calls come from the whole dose curve; as a rule, active = well fitted curve in the direction sought with a large enough effect; inconclusive = small, poorly fitted or top-dose-only effect, or another doubt; inactive = no such curve, though single readings can be large; an effect the other way counts as inactive or inconclusive.

Assays:
[1] = qHTS assay for small molecule disruptors of the mitochondrial membrane potential - 1 hr assay (AID 651754; calls by dose curve; note: % is set by controls: 0 for no effect and ±100 for the full control effect; nearly all actives have a fitted effect of over 35% in size)
In short: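 Loss of mitochondrial potential shifts the cationic dye from red mitochondrial aggregates to green cytoplasmic monomers. Cells (HepG2) are treated with compound for 1 hr before a 30 min dye incubation at 37C.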

[2] = qHTS assay for small molecule disruptors of the mitochondrial membrane potential - 5 hr assay (AID 651755; calls by dose curve; note: % is set by controls: 0 for no effect and ±100 for the full control effect; nearly all actives have a fitted effect of over 40% in size)
In short: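 Seed HepG2 overnight, add compound, incubate 5 hr at 37C and 5% CO2, stain 30 min with Mito-MPS, then measure monomer (490/535 nm) and aggregate (540/590 nm) fluorescence.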

[3] = biological target: Tumor necrosis factor (Homo sapiens) (UniProt P01375); test: qHTS assay to identify small molecules that stimulate Tumor Necrosis Factor-alpha (TNF-alpha) secretion (AID 651757; active = well fitted curve in the direction sought with a large enough effect in the signal ratio; the % refers to the signal ratio; note: 0% is about no effect)
Tumor necrosis factor (Homo sapiens), sequence (P01375 whole entry, looked up): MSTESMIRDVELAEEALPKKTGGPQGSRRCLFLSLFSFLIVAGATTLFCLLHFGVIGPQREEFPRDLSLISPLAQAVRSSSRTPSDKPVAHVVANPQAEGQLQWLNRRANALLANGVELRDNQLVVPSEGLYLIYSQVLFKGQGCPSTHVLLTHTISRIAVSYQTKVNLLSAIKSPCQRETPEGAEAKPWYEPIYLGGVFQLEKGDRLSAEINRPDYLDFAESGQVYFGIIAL
In short: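 Human monocytic THP-1 cells are plated, treated with compound and held at 37 C for 17 hrs. Labeled anti-TNF-alpha antibody mixture is then added; after 3 hr at room temperature, TR-FRET signal reports secreted TNF-alpha.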

[4] = qHTS assay for environmental chemicals that activate the Aryl hydrocarbon Receptor (AhR) signaling pathway (AID 651777); details: 1A2-DRE human hepatoma cells, luciferase, 24 h; activation: hits give high values; note: % of control where 0% means no effect; nearly all actives have a fitted effect of over 15% in size
In short: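 Luminescence read-out: One-Glo added for 30 min at RT after 24 hr compound treatment (37 C, 5% CO2) of human hepatoma cells expressing a DRE/CYP1A2 promoter–luciferase reporter; increased signal indicates AhR activation.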

[5] = biological target: Peroxisome proliferator-activated receptor alpha (Homo sapiens) (UniProt Q07869); test: qHTS assay for small molecule agonists of the peroxisome proliferator-activated receptor alpha (PPARalpha) signaling pathway (AID 651778); details: PathHunter PPARalpha complementation, chemiluminescence, 6 h; hits give high values; note: % of control where 0% means no effect
Peroxisome proliferator-activated receptor alpha (Homo sapiens), sequence (Q07869 whole entry, looked up): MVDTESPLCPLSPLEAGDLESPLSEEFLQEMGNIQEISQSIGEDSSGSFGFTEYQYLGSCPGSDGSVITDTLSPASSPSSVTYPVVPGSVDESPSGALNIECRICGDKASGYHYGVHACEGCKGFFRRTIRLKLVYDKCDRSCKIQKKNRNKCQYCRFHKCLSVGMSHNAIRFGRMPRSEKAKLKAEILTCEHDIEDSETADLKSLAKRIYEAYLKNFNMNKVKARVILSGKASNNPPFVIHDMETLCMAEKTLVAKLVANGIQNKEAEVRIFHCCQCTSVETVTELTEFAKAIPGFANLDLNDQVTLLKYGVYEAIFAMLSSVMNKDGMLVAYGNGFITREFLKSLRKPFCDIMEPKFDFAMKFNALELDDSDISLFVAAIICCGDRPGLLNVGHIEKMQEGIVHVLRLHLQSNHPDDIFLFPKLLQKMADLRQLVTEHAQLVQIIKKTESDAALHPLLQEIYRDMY
In short: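 Cells plated at 2,000/well and held overnight at 37 C, 5% CO2, then compound added by pin tool for 6 hr; after PathHunter detection reagent and 60 min at room temperature, chemiluminescence from enzyme complementation was read.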

[6] = biological target: Nuclear receptor ROR-gamma (Homo sapiens) (UniProt P51449); test: qHTS assay for small molecule antagonists of the retinoid-related orphan receptor gamma (ROR-gamma) signaling pathway (AID 651802);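 note: CHO cells with doxycycline-induced ROR-gamma expression; series mostly up to about 92 µM; % is set by controls: 0 for no effect and ±100 for the full control effect; nearly all actives have a fitted effect of over 60% in size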
Nuclear receptor ROR-gamma (Homo sapiens), sequence (P51449 whole entry, looked up): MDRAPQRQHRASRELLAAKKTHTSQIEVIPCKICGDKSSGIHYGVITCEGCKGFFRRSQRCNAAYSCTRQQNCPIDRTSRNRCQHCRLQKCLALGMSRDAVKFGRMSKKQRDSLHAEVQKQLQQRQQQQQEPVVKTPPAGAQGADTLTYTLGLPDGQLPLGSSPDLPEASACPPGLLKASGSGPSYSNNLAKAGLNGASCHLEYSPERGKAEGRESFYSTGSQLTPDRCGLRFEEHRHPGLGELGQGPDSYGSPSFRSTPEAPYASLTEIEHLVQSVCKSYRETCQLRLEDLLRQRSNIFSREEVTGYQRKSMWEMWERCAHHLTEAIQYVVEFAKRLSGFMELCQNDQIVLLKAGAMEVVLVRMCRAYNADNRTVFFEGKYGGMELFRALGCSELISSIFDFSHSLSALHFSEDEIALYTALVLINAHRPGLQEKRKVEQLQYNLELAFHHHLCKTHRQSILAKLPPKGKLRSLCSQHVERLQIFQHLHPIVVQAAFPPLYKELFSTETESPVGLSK
In short: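 Steps: cells dispensed; compound or DMSO transferred by pin tool; doxycycline added to induce the ROR response element-driven luciferase; plates held 16hr at 37C; ONE-Glo added and luminescence measured.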

[7] = qHTS assay for small molecule agonists of the antioxidant response element (ARE) signaling pathway measured by Nrf2-dependant transcriptional activity (AID 720636; active = well fitted curve in the direction sought with a large enough effect in the repeat runs; an effect the other way counts as inactive or inconclusive;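 note: HepG2 cells with an ARE-driven luciferase reporter; % of control where 0% means no effect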)
In short: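 HepG2 ARE-luc reporter line, 1% dialyzed FBS; 6 hr attachment at 37 C, compound pinned in, 16 hr at 37 C/5% CO2; ONE-Glo, 30 min RT, luminescence read.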

[8] = qHTS assay for small molecule antagonists of the retinoid-related orphan receptor gamma (ROR-gamma) signaling pathway - cell viability counter screen (AID 720652; active = well fitted curve in the direction sought with a large enough effect in the repeat runs; an effect the other way counts as inactive or inconclusive;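 note: CHO reporter cells with doxycycline-induced ROR-gamma expression; series mostly up to about 92 µM; compound exposure lasted 16 hr before ATP read; % is set by controls: 0 for no effect and ±100 for the full control effect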)
In short: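 Steps: seed CHO cells bearing TET-inducible ROR and ROR response element-luciferase; rest 5 hr at 37 C; add compound, then doxycycline; incubate 16 hr; add CellTiter-Glo and read luminescence as ATP-based viability.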

[9] = qHTS assay for small molecule agonists of the antioxidant response element (ARE) signaling pathway measured by Nrf2-dependant transcriptional activity - cell viability counter screen (AID 720653; active = well fitted curve in the direction sought with a large enough effect in the repeat runs; an effect the other way counts as inactive or inconclusive; note: % is set by controls: 0 for no effect and ±100 for the full control effect); details: ARE-bla HepG2 viability, CellTiter-Glo ATP luminescence, 16 h; hits give low values
In short: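 ARE-bla HepG2 cells (2,000/well) rested 5 hrs at 37C/5% CO2, then exposed to compounds in DMSO for 16 hrs. Viability was read in the same wells as intracellular ATP by luminescence, 30 min at room temperature after reagent addition.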

[10] = qHTS assay for cell viability of HEK293 cells (AID 743288); details: ATP luminescence (CellTiter-Glo), 18 h, hits give low values; note: % is set by controls: 0 for no effect and ±100 for the full control effect; nearly all actives have a fitted effect of over 50% in size
In short: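 Viable-cell counts were inferred from luciferase-based ATP content in HEK293 cells seeded at 2,000/well, pre-incubated ≥5 h, then dosed with DMSO-solubilised compounds for 18 h at 37 C.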

[11] = biological target: Nuclear receptor subfamily 1 group I member 2 (Rattus norvegicus) (UniProt Q9R1A7); test: qHTS assay for small molecule activators of the rat pregnane X receptor (rPXR) signaling pathway (AID 651751; call rule not given here; note: 0% is about no effect); details: rPXR reporter cells, luciferase (One-Glo), 24 h
Nuclear receptor subfamily 1 group I member 2 (Rattus norvegicus), sequence (Q9R1A7 whole entry, looked up): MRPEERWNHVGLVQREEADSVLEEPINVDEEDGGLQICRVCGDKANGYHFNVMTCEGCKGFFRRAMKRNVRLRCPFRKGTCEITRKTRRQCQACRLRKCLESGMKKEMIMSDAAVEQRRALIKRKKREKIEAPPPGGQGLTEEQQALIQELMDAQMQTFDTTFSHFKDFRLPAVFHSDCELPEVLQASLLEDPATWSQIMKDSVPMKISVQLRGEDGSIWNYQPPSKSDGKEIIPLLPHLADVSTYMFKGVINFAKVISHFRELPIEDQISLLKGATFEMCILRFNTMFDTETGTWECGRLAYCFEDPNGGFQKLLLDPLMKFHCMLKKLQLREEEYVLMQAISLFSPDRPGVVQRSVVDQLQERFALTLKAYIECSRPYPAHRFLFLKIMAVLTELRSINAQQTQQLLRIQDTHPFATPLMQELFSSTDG

[12] = qHTS assay for small molecule activators of the human pregnane X receptor (PXR) signaling pathway (AID 720659; call rule not given here; note: 0% is about no effect)
[13] = qHTS assay for cell viability of the p53RE-bla HCT-116 cell line (AID 743292); note: % is set by controls: 0 for no effect and ±100 for the full control effect; nearly all actives have a fitted effect of over 55% in size
In short: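 Luminescent ATP quantitation (CellTiter-Glo) served as the viability read-out; reagent was added after 16 h compound exposure at 37 C and read after 30 min at room temperature. Cells: p53RE-bla HCT-116, 4,000 per well.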

O=C(O)c1ccccc1[N+](=O)[O-]
inactive: Potency [1] | Potency [2] | Potency [3] | activation [4] -1.41% | max response [5] -2.24% | Potency [6] | outcome [7] | Potency [8] | max response [9] -13.2% | max response [10] 3.94% | max response [11] 0.256% | outcome [12]

Cc1ccc(Cl)cc1
inactive: Potency [1] | Potency [2] | Potency [3] | activation [4] -0.186% | max response [5] -0.102% | Potency [6] | outcome [7] | Potency [8] | max response [9] 4.9% | max response [10] -4.66% | Potency [13] | max response [11] -4.31% | outcome [12]

CCC=O
inactive: Potency [1] | Potency [2] | Potency [3] | activation [4] -0.0092% | max response [5] -0.926% | Potency [6] | outcome [7] | Potency [8] | max response [9] -3.76% | max response [10] 1.05% | Potency [13] | max response [11] 1.07% | outcome [12]

Cc1ccccc1C(=O)O
inactive: Potency [1] | Potency [2] | Potency [3] | activation [4] 0.336% | max response [5] -0.184% | Potency [6] | outcome [7] | Potency [8] | max response [9] 0.515% | max response [10] -7.38% | Potency [13] | max response [11] -1.94% | outcome [12]

c1ccc2n[nH]nc2c1
inactive: Potency [1] | Potency [2] | Potency [3] | activation [4] 0.556% | max response [5] -6.33% | Potency [6] | outcome [7] | Potency [8] | max response [9] 3.37% | max response [10] -14.1% | Potency [13] | max response [11] -4.36% | outcome [12]

CC(C)c1ccccc1
inactive: Potency [1] | Potency [2] | Potency [3] | activation [4] -1.48% | max response [5] 3.38% | Potency [6] | outcome [7] | Potency [8] | max response [9] -7.17% | max response [10] -0.678% | Potency [13] | max response [11] -5.7% | outcome [12]

CCCCCCCCCCCCOCC1CO1 (centres undefined)
inactive: Potency [1] | Potency [2] | Potency [3] | activation [4] 0.152% | max response [5] -0.128% | Potency [6] | outcome [7] | Potency [8] | max response [9] 2.47% | max response [10] -5.24% | Potency [13] | max response [11] 1.3% | outcome [12]

O=C(O)c1ccc(Cl)cc1Cl
inactive: Potency [1] | Potency [2] | Potency [3] | activation [4] -0.705% | max response [5] -5.53% | Potency [6] | outcome [7] | Potency [8] | max response [9] -0.648% | max response [10] 4.16% | Potency [13] | max response [11] 4.22% | outcome [12]

CC(C)CCOC(=O)/C=C/c1ccccc1
inactive: Potency [1] | Potency [2] | Potency [3] | activation [4] 0.411% | max response [5] 0.372% | Potency [6] | outcome [7] | Potency [8] | max response [9] 5.13% | max response [10] -10.1% | Potency [13] | max response [11] 0.15% | outcome [12]

CC/C=C1/OC(=O)c2ccccc21
inactive: Potency [1] | Potency [2] | Potency [3] | activation [4] 0.751% | max response [5] -2.48% | Potency [6] | outcome [7] | Potency [8] | max response [9] 4.48% | max response [10] -15.4% | Potency [13] | max response [11] -1.09% | outcome [12]

C=C(C)C(N)=O
inactive: Potency [1] | Potency [2] | Potency [3] | activation [4] -1.72% | max response [5] -6.13% | Potency [6] | outcome [7] | Potency [8] | max response [9] -10.7% | max response [10] -1.33% | Potency [13] | max response [11] 2.1% | outcome [12]

C1COC1
inactive: Potency [1] | Potency [2] | Potency [3] | activation [4] -0.727% | max response [5] 0.481% | Potency [6] | outcome [7] | Potency [8] | max response [9] -0.519% | max response [10] 7.71% | Potency [13] | max response [11] -0.345% | outcome [12]

O=C1OC(=O)c2c(Cl)c(Cl)c(Cl)c(Cl)c21
inactive: Potency [1] | Potency [2] | Potency [3] | activation [4] 0.646% and 1.03% | max response [5] 0.893% and -0.287% | Potency [6] | outcome [7] | Potency [8] | max response [9] 1.45% and 13.5% | max response [10] 5.35% and -3.52% | Potency [13] | max response [11] 0.139% and -2.42% | outcome [12]

O=[N+]([O-])c1c(Cl)cc(Cl)cc1Cl
inactive: Potency [1] | Potency [2] | Potency [3] | activation [4] 0.0842% | max response [5] 0.895% | Potency [6] | outcome [7] | Potency [8] | max response [9] -2.01% | max response [10] 8.66% | Potency [13] | max response [11] 9.05% | outcome [12]

O=[N+]([O-])c1cccc(Cl)c1
inactive: Potency [1] | Potency [2] | Potency [3] | activation [4] 0.317% | max response [5] -3.34% | Potency [6] | outcome [7] | Potency [8] | max response [9] -6.97% | max response [10] -0.245% | Potency [13] | max response [11] 0.107% | outcome [12]

c1ccc2[nH]cnc2c1
inactive: Potency [1] | Potency [2] | Potency [3] | activation [4] 1.2% | max response [5] -1.28% | Potency [6] | outcome [7] | Potency [8] | max response [9] -6.28% | max response [10] 3.37% | max response [11] 3.1% | outcome [12]

CC(=O)Nc1cccc(N)c1
inactive: Potency [1] | Potency [2] | Potency [3] | activation [4] -0.0665% | max response [5] -7.63% | Potency [6] | outcome [7] | Potency [8] | max response [9] 1.46% | max response [10] 8.3% | Potency [13] | max response [11] -0.641% | outcome [12]
